Measurements taken from PubChem BioAssay AID1347165 (National Center for Advancing Translational Sciences (NCATS), 2019).
Screen size: about 220,000 compounds; about 5,700 (2.6%) were called active. About 18% were inconclusive and are not listed. This is one part of a sample in which actives are shown more often than they occur. Unmarked numbers belong to inactive results. Calls follow the shape of the dose curve; as a rule, active = well fitted inhibition curve with a large enough effect; inconclusive = small, poorly fitted or top-dose-only effect; inactive = no such curve, though single readings can be large or run the other way.

molecular target: Lysine-specific demethylase 5B (Homo sapiens) (UniProt Q9UGL1); test: Primary screen for KDM5B Histone Demethylases FDH-coupled qHTS; details: FDH-coupled NADH fluorescence (FDH is formaldehyde dehydrogenase); series mostly up to 57.7 µM; activity change, negative = inhibition: at the top concentration; also: nearly all actives have a fitted effect of over 70% in size; as to activity change, negative = inhibition: 0% is about no effect
Sequence (Q9UGL1 whole entry, looked up): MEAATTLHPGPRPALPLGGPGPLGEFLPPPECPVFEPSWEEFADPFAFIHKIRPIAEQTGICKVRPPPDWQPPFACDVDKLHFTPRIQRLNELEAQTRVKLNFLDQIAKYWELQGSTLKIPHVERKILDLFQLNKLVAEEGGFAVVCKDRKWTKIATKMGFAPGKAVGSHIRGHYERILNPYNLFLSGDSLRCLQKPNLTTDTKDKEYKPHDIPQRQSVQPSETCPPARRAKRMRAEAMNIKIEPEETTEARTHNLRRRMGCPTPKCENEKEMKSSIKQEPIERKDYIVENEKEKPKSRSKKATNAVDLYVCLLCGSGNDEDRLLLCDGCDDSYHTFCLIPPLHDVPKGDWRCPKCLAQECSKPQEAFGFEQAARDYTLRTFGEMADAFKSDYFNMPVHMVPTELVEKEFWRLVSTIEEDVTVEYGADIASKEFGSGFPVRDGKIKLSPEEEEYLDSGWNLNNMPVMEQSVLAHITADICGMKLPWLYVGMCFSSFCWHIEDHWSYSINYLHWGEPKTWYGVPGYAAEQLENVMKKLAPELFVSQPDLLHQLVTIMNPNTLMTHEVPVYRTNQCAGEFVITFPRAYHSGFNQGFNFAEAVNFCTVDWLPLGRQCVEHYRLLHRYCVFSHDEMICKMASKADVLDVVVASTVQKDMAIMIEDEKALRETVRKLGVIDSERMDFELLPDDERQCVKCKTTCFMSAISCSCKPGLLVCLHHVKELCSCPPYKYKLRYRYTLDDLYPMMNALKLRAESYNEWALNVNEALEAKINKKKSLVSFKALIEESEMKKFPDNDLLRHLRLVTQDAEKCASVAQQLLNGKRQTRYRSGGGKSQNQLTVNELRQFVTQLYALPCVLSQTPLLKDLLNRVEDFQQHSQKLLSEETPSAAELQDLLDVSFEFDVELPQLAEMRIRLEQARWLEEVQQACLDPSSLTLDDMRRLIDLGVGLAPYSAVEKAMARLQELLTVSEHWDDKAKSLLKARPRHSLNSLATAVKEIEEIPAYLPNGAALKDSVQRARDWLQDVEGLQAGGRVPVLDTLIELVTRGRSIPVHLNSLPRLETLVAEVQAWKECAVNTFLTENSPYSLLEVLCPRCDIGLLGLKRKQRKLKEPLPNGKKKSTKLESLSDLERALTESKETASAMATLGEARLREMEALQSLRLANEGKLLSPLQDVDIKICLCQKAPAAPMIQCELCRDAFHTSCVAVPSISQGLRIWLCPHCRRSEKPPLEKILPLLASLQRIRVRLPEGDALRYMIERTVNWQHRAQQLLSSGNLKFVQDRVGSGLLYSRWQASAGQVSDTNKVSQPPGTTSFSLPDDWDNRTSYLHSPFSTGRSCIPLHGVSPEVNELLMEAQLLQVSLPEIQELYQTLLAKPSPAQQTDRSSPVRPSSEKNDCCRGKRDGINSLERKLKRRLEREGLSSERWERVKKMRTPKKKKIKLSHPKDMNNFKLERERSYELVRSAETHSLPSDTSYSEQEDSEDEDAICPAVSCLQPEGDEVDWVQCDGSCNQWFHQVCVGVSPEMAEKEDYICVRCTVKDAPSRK
Procedure, shortened: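 KDM5BΔAP (200 nM final) in 50 mM HEPES pH 7.5, 0.01% Tween-20 was preincubated 10 min at RT with compound over a concentration range. Substrate mix (H3K4me3 12.5 µM, α-KG 25 µM, Fe²⁺, ascorbate, NAD⁺, FDH) was added, and NADH fluorescence change over 30 min gave dose-response curves.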
Potency is read from the fitted curve at half-maximal effect.

SMILES | activity change, negative = inhibition | Potency
Cc1ccc2[nH]cc(CCNC(=O)c3ccc(F)c(F)c3)c2c1 | 9.95% | –
COc1cc(NC(=O)c2cc3c(N4CCSCC4)nc(C)cn3n2)cc(OC)c1 | – | 31.6 µM (active)
O=C(c1ccc2nccn2c1)N1CCOCC1 | – | 100 µM (active)
COc1ccc(Oc2c(C)oc3cc(OCC(=O)NCc4ccccc4)ccc3c2=O)cc1 | -5.87% | –
CC(C)C(=O)N1CC(=O)Nc2ccc(F)cc2C1c1ccc(F)cc1 (configuration not stated) | 18.1% | –
COc1cccc(-c2cc(C3CCN(C(=O)Nc4ccccc4C)CC3)[nH]n2)c1 | -13.2% | –
CC1CCC(NC(=O)CCCc2ccccc2)CC1 (configuration not stated) | -6.51% | –
COCCOCC(=O)N1CCC2(CC1)c1[nH]c3ccc(OC)cc3c1CCN2C | – | 28.2 µM (active)
O=C(c1cccnc1)N1CCC(Cc2nc(C3CCOCC3)no2)CC1 | -22.2% | –
CCCOCCCNC(=O)c1c(C)noc1-c1cc(OC)c(OC)c(OC)c1 | – | 28.2 µM (active)
CCc1ccccc1NC(=O)c1cc(C)nc2ccccc12 | 3.59% | –
COc1ccc(C23NCCN2C(=O)c2ccccc23)cc1 (configuration not stated) | 34.4% | –
Cc1ccc(F)cc1S(=O)(=O)N1CCC(c2nc3ccccc3s2)CC1 | 2.62% | –
Cc1ccc(NC(=O)Cn2cccc2-c2nc(-c3ccc4c(c3)OCO4)no2)cc1Cl | 3.09% | –
COc1ccc(OC)c(C2C3=C(CC(C)(C)CC3=O)Nc3nc(-c4cccc(C)c4)nn32)c1 (configuration not stated) | -6.04% | –
Cc1cccc(NC(=O)Nc2ccc(OCc3ccccc3)cc2)n1 | 30.5% | –
Cc1ccc(NC(=O)CN(C)C(=O)c2cc3ccc(F)cc3nc2C)cc1 | -9.53% | –
Cc1cc(Br)c(S(=O)(=O)NCCO)cc1C | 2.96% | –
CCC(C)c1ccc(-n2c(SCC(=O)N3CCC3)nc3ccccc3c2=O)cc1 (configuration not stated) | 8.34% | –
N#Cc1c(N)n[nH]c1CCCNc1ncnc2c1oc1ccccc12 | -1.15% | –
Cc1nn2c(c1-c1ccccc1-c1ccccc1)N(CC1CC1)CCC2 | – | 28.2 µM (active)
CNc1nc(C(=O)NCc2ccc3[nH]c(-c4ccc(F)cc4)c(C)c3c2)cs1 | – | 5.62 µM (active)
COc1ccc(-n2c3c(cc(-c4ncnn4-c4ccc(C)cc4C)c2=O)C(=O)CC(C)(C)C3)cc1 | 3.85% | –
COc1ccc(C(=O)N[C@H](c2cnn(C)c2)C2CC(O)C2)c(F)c1F (some centres not stated) | 7% | –
CCn1cc(C(=O)N2C[C@@H](COCC3CC3)[C@H](c3ccccn3)C2)cn1 | 17.8% | –
CCS(=O)(=O)N1CC(=O)N(Cc2ccccc2Cl)C(C)(C(=O)NCc2ccccc2OC)C1 (configuration not stated) | 19.1% | –

SMILES | activity change, negative = inhibition | Potency
O=C(CSc1ncccn1)c1ccc(F)cc1 | -6.11% | –
O=C(Cc1cccn1-c1ccccc1)N1CCOCC1 | -6.08% | –
CCC1(C)Cc2nc3sc4c(=O)n(CC(=O)NCc5ccco5)cnc4c3cc2CO1 (configuration not stated) | -10% | –
CSCCC(NC(=O)[C@@H](NC(=O)c1ccc(F)cc1)C(C)C)c1nnc2ccccn12 (some centres not stated) | 1.26% | –
COC(=O)[C@@H]1Cc2c([nH]c3ccccc23)[C@H]2C[C@H](NCCNC(C)=O)C[C@@H](c3ccc(C)cc3)N21 | – | 17.8 µM (active)
Cc1ccc(CNC(=O)[C@H](C)NC(=O)[C@@H]2Cc3ccccc3CN2)cc1 | 5.1% | –
CCN(C(=O)Cc1coc2ccc(C)cc12)c1ccccc1 | 0.649% | –
Cc1cc(-c2cn(C)c(=O)n3cc(COc4ccccc4)nc23)ccn1 | -26.5% [at 86.2 µM] | –
Cc1[nH]c2ccccc2c1C=O | 3.68% | –
CN(C)c1cccc(Nc2cc3c(cn2)NCCN(Cc2ccccc2)C3)c1 | – | 25.1 µM (active)
CC(C)N(C(=O)c1ccc(-c2ccccc2F)cc1)C(C)C | 3.46% | –
COc1ccc2c(C)c(CC(=O)NCc3ccco3)c(=O)oc2c1 | -963% | –
COCCOc1ccc(-c2noc([C@@H]3CCCN3Cc3cccnc3)n2)cn1 | -24.5% [at 86.2 µM] | –
COc1ccc2cc(C(=O)NCC3CCCO3)[nH]c2c1 (configuration not stated) | -50.3% | –
Cn1c(SCC(=O)N2CCCC2)nnc1-c1ccc2c(c1)OCO2 | 23.9% | –
Cc1cc(Br)ccc1NC(=O)CN(C)Cc1ncc(-c2ccc(F)cc2)o1 | -15.3% | –
COc1ccc(CNc2nc(-c3ccc(Cl)cc3)nn2S(=O)(=O)c2ccc(C)cc2)cc1 | 3.11% | –
Cc1cc(OCC(=O)N2CCN(c3ncccn3)CC2)ccc1Cl | -13.2% | –
Cc1cc(NC(=O)COc2c(CO)cc(F)cc2CO)ccc1Br | -18.6% | –
O=C1Cc2cc(-c3csc(Nc4ccc(F)cc4)n3)ccc2N1 | -0.328% | –
Cc1ccc(-c2nc(C(=O)N(C)Cc3ccccc3)no2)cc1 | -21.9% | –
CCC(CC)NC(=O)c1ccc(-c2nnc3ccc(NC(=O)C4CCC4)cn23)cc1 | – | 10 µM (active)
CN(C)[C@@H]1CN(C(=O)c2cccn2C)CC[C@@H]1CO | 12.6% | –
O=C(N[C@@H]1CN(c2ccncn2)C[C@H]1CO)C1CCCC1 | 12% | –
O=S(=O)(NCCc1csc2nc(-c3ccccc3)nn12)c1cc(Cl)ccc1Cl | 5.42% | –
Cn1cc([C@@H](NC(=O)CCc2cn3ccccc3n2)C2CC(O)C2)cn1 (some centres not stated) | – | 31.6 µM (active)

SMILES | activity change, negative = inhibition | Potency
O=C(NC1C[C@H]2CC[C@@H](C1)N2S(=O)(=O)c1ccc2c(c1)OCCO2)c1ccc(F)cc1 (some centres not stated) | 3.96% | –
COc1cc(NC(=O)CSc2nnc3ccc(-c4ccncc4)nn23)cc(OC)c1 | -1.83% | –
O=C(CCNc1c(-c2ccc(F)cc2)nc2cnccn12)Nc1ccc2c(c1)OCO2 | – | 25.1 µM (active)
Cc1ccc(C(NC(=O)c2ccccc2Cl)C(Cl)(Cl)Cl)cc1 (configuration not stated) | 3.03% | –
Cc1ccsc1C(=O)N1CCCC2(C1)Nc1cccnc1NC2=NC1CCCC1 (configuration not stated) | – | 25.1 µM (active)
COc1cccc(CN2CCOC3CCN(C(=O)c4cccnc4)CC3C2=O)c1 (configuration not stated) | -15.9% [at 86.2 µM] | –
COc1cccc(-c2cn3c(n2)N(C(=O)Cc2ccccc2)CCC3)c1 | -20.8% | –
CCOC(=O)C1CCN(C(=O)c2cccc(S(=O)(=O)N(CC)c3ccccc3)c2)CC1 | -3.52% | –
O=C(CCc1ncc(-c2ccc(F)cc2)o1)NC1CCN(Cc2ccccc2)C1 (configuration not stated) | -1.38% | –
CCNC(=O)NC(=O)CN1CCCC(c2nc3ccccc3o2)C1 (configuration not stated) | 2.2% | –
CN(c1ccccc1)c1cc(=O)c2ccnc(-c3ccc(CO)cc3)c2o1 | -32.9% [at 86.2 µM] | –
Cc1ccncc1C(=O)N1CCC(Cn2c(C)cnc2-c2cccnc2)CC1 | -18.9% | –
O=C(NC1CCN(c2cc(-c3cccs3)[nH]n2)C1)c1ccc(Br)cc1 (configuration not stated) | – | 4.47 µM (active)
CCc1noc(-c2cn(C3CCN(C(=O)C4(c5ccccc5)CC4)C3)nn2)n1 (configuration not stated) | 15% | –
Cc1cccc(-c2noc([C@@H]3Cc4nc[nH]c4CN3C(=O)CCC(=O)O)n2)c1 | -20.1% [at 86.2 µM] | –
O=C(/C=C/c1ccc(Cl)cc1Cl)Nc1ccc(-c2ccccc2)cc1 | -2.18% | –
O=C(NCCc1ccc(Cl)cc1)c1ccc2nccn2c1 | – | 112 µM (active)
Cc1ccc(C(=O)N2CCN(c3oc(C4CC4)nc3C#N)CC2)c(C)c1 | 5.21% | –
COC(=O)CC1c2cc(OC)c(OC)cc2CCN1Cc1nc(CC(C)C)no1 (configuration not stated) | -7.43% | –
COc1cc(-c2ccnc3nc(C4CC4)nn23)cc(OC)c1OC | – | 17.8 µM (active)
O=C(NC1CCN(c2cc(C(F)(F)F)ncn2)CC1)c1ccc(F)cc1 | 9.96% | –
FC(F)(F)c1cccc(-c2cc(C3=CCOCC3)c3cncn3c2)c1 | – | 35.5 µM (active)
Cc1cnc(CCNC(=O)Nc2ccccc2F)n1C1CCC1 | -9.92% | –
O=C(CCSc1nc2ccccc2s1)NCc1cc(F)cc(F)c1 | -9.95% | –
CCCn1nc(C(=O)Nc2sc3c(c2C(N)=O)CCC3)c2ccccc2c1=O | -13.1% | –
O=C(Nc1ccc(Cl)cc1)C1CCN(C(=O)c2ncn3c2COC(c2ccc(F)cc2)C3)CC1 (configuration not stated) | 14% | –

SMILES | activity change, negative = inhibition | Potency
Cc1ccc(-c2noc(-c3cccc(Cl)c3)n2)cc1 | 8.72% | –
O=C1NCc2ccccc2CC12CCCN(Cc1ccc(F)c(Cl)c1)C2 (configuration not stated) | 19% [at 115 µM] | –
Cc1ccccc1CN1CCC(N2CCCC(C(=O)NC3CC3)C2)CC1 (configuration not stated) | 14.5% | –
CCCCn1cnc2c1c(=O)n(CC(=O)Nc1ccccc1C)c(=O)n2CCCC | -1.85% | –
CCn1cc(-c2ccc(C)cc2)cc1C(=O)NCc1cccnc1 | 1.22% | –
COc1ccc(NC(=O)Cn2cccc2-c2nc(-c3ccc4c(c3)OCO4)no2)c(OC)c1 | 3.86% | –
Cc1cc(C)nc(NC(=O)Nc2ccc(C)c(F)c2)c1 | 4.73% | –
Cn1ccc2cc(S(=O)(=O)N3CCC(C(=O)NCCN4CCCC4)CC3)ccc21 | -8.91% | –
COCC1CN(C(C)=O)CC12CCN(C(=O)NCc1cccc(OC)c1)CC2 (configuration not stated) | -16.7% | –
COc1ccccc1-c1cc(-c2cn[nH]c2)c2cncn2c1 | -2460% [at 115 µM] | –
COc1ccc(CNC(=O)c2ccc3c(c2)nc2n3CCOC2)c(OC)c1 | -5.4% | –
O=C(CCn1cncn1)N1CCc2[nH]nc(-c3cccc4ccccc34)c2C1 | -15% | –
CCCn1cnc2c1CN(S(=O)(=O)Cc1ccccc1)[C@H](C(=O)OC)C2 | – | 39.8 µM (active)
Cc1ccccc1-c1cc(C(=O)NCCN2CCNC2=O)c2c(c1)N(C)CCO2 | – | 39.8 µM (active)
Fc1ccc(NC(=S)NCC(c2ccccc2)c2ccccc2)cc1 | -19.1% | –
CN(Cc1cccs1)C(=O)Cc1c[nH]c2ccccc12 | 2.68% | –
CCOc1cc(CNc2nn[nH]n2)ccc1OCc1ccccc1Cl | 27.2% | –
Cc1cccc(N2C(=O)c3ccc(C(=O)Nc4cccc(C(=O)O)c4)cc3C2=O)c1 | 24.9% | –
COc1ccc(CNC(=O)NCC(=O)N2CCCCCCNC(=O)CC2c2ccccc2)cc1 (configuration not stated) | 10.8% | –
O=C(CS(=O)(=O)Cc1coc(-c2ccc(F)cc2)n1)NC1CCCCCC1 | 3.85% | –
COc1ccc(-c2ocnc2C(=O)Nc2cccc(Cl)c2)cc1 | 10.2% | –
COc1ccc(OC)c(CC(C(=O)Nc2ccc(F)cc2)c2nn[nH]n2)c1 (configuration not stated) | -1.51% | –
O=C(NCc1ccc(CN2CCCCC2)cc1)c1cc2ccccc2oc1=O | 97.4% | –
S=C(NCCc1ccc(Cl)cc1)Nc1ccc(Oc2ccccc2)cc1 | 3.85% | –
